# From PubChem BioAssay AID463173 (ICCB-Longwood Screening Facility, Harvard Medical School, 2010)
# About 4,300 (8.3%) of roughly 52,000 compounds were called active. This excerpt belongs to a sample that is enriched for actives. A number with no mark means an inactive call. Cut-off read from the data, not from the text of the source: active = survival mostly below about 52% (no sharp cut-off); inactive = mostly above about 56%.
# Tested on: DeltatarO mutant
# Assay: S. aureus survival, RN4220 and DeltatarO strains – OD600, teichoic acid synthesis inhibitors, primary screen (AID 463173)
# Details: S. aureus RN4220 wild type/DeltatarO growth, OD600, 18 h, active compounds read low, screened at 18.75 µg/mL (by protocol)
row,Structure (SMILES),survival
1,CC(CCc1ccccc1)NC(=O)CSc1n[nH]c(-c2ccccc2)n1 (stereo not given),94%
2,O=C(Cn1c(CC(=O)N2CCCC2)nc2ccccc21)NCc1ccccc1,64% (active)
3,COc1ccc(-c2noc(CSc3nnc(-c4ccncc4)n3-c3ccc(C)cc3)n2)cc1OC,67%
4,CCOCCCNC(=O)CCC(=O)NNc1nc2ccccc2c2nc(-c3ccccc3)nn12,83%
5,O=C(CSc1nc2ccccc2n1Cc1ccccc1F)NCc1ccccc1,97%
6,Cc1cc(C)c2nc(N(Cc3cccnc3)C(=O)Cc3ccccc3)sc2c1,79%
7,CCc1c(C)nc2nc(-c3ccccc3)nn2c1NCc1ccc(C)cc1,-4% (active)
8,CC(C)(C)OC(=O)N1CCC(c2c(C(=O)NCc3ccccn3)cnn2-c2ccccc2)CC1,101%
9,Cc1cc(=O)n(CC(=O)N2CCCc3ccccc32)c2c1c(C)nn2-c1cccc(F)c1,85%
10,Cc1ccccc1-c1ccnc2[nH]n(-c3ccccc3)c(=O)c12,47% (active)
11,CCc1ccccc1NC(=O)c1cnc(N2CCCCC2)c2ccccc12,96%
12,CCOc1ccc(C(=O)OC(C)CN2CCCCC2)cc1 (stereo not given),96%
13,Cc1cc(C)c2c(n1)SCC(=O)N2CC(=O)Nc1c(C)cccc1C,98%
14,Clc1cccc(-c2noc3ncnc(NC4CCCCC4)c23)c1,68%
15,CCOC(=O)c1c(C)n(-c2ccccc2)c2ccc(OC(=O)c3cccc(C)c3)cc12,63%
16,CCOc1ccc(C(CC(=O)Nc2cc(C)c(Cl)cc2OC)N2Cc3ccccc3C2=O)cc1OC (stereo not given),70%
17,CCS(=O)(=O)c1ncc(N(Cc2ccco2)Cc2sccc2C)c(C(=O)Nc2cc(C)ccc2C)n1,106%
18,CCN(C(=O)c1ccco1)c1nnc(Cn2nnc3ccccc32)s1,91%
19,COc1ccccc1NC(=O)CSc1oc(-c2ccc(F)cc2)nc1S(=O)(=O)c1ccc(Br)cc1,49% (active)
20,CCN(CC)c1cc(C)c2cc(NC(=O)c3ccc(OC)c(OC)c3)ccc2n1,35% (active)
21,CCOCCc1nn2c(=O)cc(COC(=O)c3ccc4c(c3)OCO4)nc2s1,128%
22,Cc1ccc(C2=Nc3ccccc3N(CC(=O)NCc3ccccc3Cl)C(=O)C2)cc1C,82%
23,CCOC(=O)c1ccc(NC(=O)Cc2noc3ccc(C)cc23)cc1,45% (active)

row,Structure (SMILES),survival
1,O=C(Nc1ccccc1)c1ccc(Cl)c(S(=O)(=O)Nc2ccccc2)c1,43% (active)
2,O=C(Cc1ccc(-c2ccccc2)cc1)NCCS(=O)(=O)N1CCN(c2ccccc2)CC1,122%
3,COC(=O)c1ccc(C(=O)OC)c(NC(=O)c2ccc(-c3ccccc3)s2)c1,126%
4,CCc1ccc(NC(=O)C2(c3cccs3)CCOCC2)cc1,73%
5,CCOc1ccc(N2CC(c3nc4ccccc4n3CC(C)C)CC2=O)cc1 (stereo not given),56%
6,COc1ccc(N2CCN(C(=O)CNS(=O)(=O)c3ccc(Br)s3)CC2)cc1,32% (active)
7,COC(=O)c1c(NC(=O)Nc2ccc(Cl)cc2)sc(C)c1C,74%
8,COc1ccc(NC(=O)CC2C(=O)N(c3ccc(C)cc3)C(=O)N2Cc2ccc(C)cc2)cc1 (stereo not given),68%
9,Cc1ccc(NC(=O)CN2C=NS(=O)(=O)c3ccccc32)cc1,76%
10,COc1ccc(NC(=O)c2cc(S(=O)(=O)N3CCCC(C)C3)cn2C)c(OC)c1 (stereo not given),87%
11,COc1cccc(N2CCN(C(=O)CCCn3c(=O)[nH]c4ccc(Br)cc4c3=O)CC2)c1,53%
12,COc1ccc(OC)c(-n2c3c(cc(-c4nc(-c5ccc(Cl)cc5)cs4)c2=O)C(=O)CC(C)(C)C3)c1,75%
13,CCN1C(C(=O)c2ccccc2)=C(OC(=O)c2ccc(Cl)cc2)c2ccccc2S1(=O)=O,50%
14,COc1ccc(-c2cc(C(F)F)nc(-n3nc(C)cc3C)n2)cc1,91%
15,Cc1ccc(NC(=O)N2CCN(c3cc(-c4noc(C)n4)ccc3C)CC2)c(C)c1,88%
16,CCN(CC)Cc1ccc(C(=O)O)o1,97%
17,O=C(CSc1nnc(-c2cccc(Cl)c2)o1)N1CCc2ccccc21,85%
18,Cc1ccc(NC(=O)CSc2nc3n[nH]c(C)c3c(=N)n2-c2ccccc2C)cc1C,77%
19,COc1ccccc1CNc1ccc(-c2nc(-c3cccnc3)no2)cc1[N+](=O)[O-],78%
20,CCc1nnc(NC(=O)c2nc(SCc3ccccc3C)ncc2Cl)s1,96%
21,COc1ccccc1N1CCN(c2cc(C)nc3nc(-c4ccc(Cl)cc4)nn23)CC1,38% (active)
22,Cc1cc(C)c(S(=O)(=O)NCc2csc(-c3ccccc3)n2)c(C)c1,34% (active)
23,Cc1ccccc1Cn1cnc2nc3c(cc2c1=O)CC(C)CC3 (stereo not given),8% (active)

row,Structure (SMILES),survival
1,CN(C)C=NC(=O)c1cc2c(n(-c3ccccc3)c1=O)CC(C)(C)CC2=O,46%
2,COc1cc(C2C(C(=O)Nc3ccc(Cl)cc3)=C(C)Nc3nc(SC)nn32)cc(OC)c1OC (stereo not given),64%
3,COc1cc(C)ccc1OCCn1c(-c2ccc(Cl)cc2)nc2ccccc2c1=O,62%
4,CC1=C(C(=O)Nc2ccccc2Cl)C(c2cccs2)n2ncnc2N1 (stereo not given),101%
5,COc1ccccc1C(=O)c1cn(CC(=O)Nc2ccccc2F)c2nc(C)ccc2c1=O,71%
6,O=C(NCCn1ccc2ccccc21)c1ccc(Cl)cc1,87%
7,CCc1nnc2c3ccccc3nc(Nc3ccc(F)cc3C)n12,39% (active)
8,O=C(NCCCN1CCN(c2ccccc2)CC1)c1ccc2nc(Cc3ccccc3)oc2c1,92%
9,COc1cccc(C(=O)NCCc2csc(-c3cccc(F)c3)n2)c1OC,75%
10,COc1ccc(NC(=O)C2CCCN(S(=O)(=O)c3ccc4[nH]c(=O)ccc4c3)C2)cc1Cl (stereo not given),82%
11,O=C(Nc1nnc(S(=O)(=O)N2CCCCCC2)s1)c1ccccc1,38% (active)
12,CCOC(=O)c1c(C)[nH]c(C)c1S(=O)(=O)N1CCCC(C(=O)NCc2cccc(C)c2)C1 (stereo not given),88%
13,Cc1ccc(C(=O)c2oc3ccccc3c2NC(=O)c2cc(-c3ccccc3)on2)cc1,77%
14,CC(CNC(=O)c1sc2ncccc2c1-n1cccc1)c1ccccc1 (stereo not given),102%
15,COC(=O)c1ccccc1NC(=O)CCC(=O)N1CC(C)Sc2ccccc21 (stereo not given),42% (active)
16,CCc1ccc(NC(=O)CC2C(=O)N(c3cccc(C)c3)C(=O)N2Cc2ccco2)cc1 (stereo not given),118%
17,COc1cccc(CNC(=O)CCc2c(C)nc3c(c(C)nn3-c3ccc(C)c(C)c3)c2C)c1,67%
18,CCSc1nnc2c(n1)OC(c1ccc(OC)c(OC)c1)N(C(C)=O)c1ccccc1-2 (stereo not given),53%
19,COc1cccc(CN2C(=O)N(c3ccc(C)cc3)C(=O)C2CC(=O)Nc2cc(OC)cc(OC)c2)c1 (stereo not given),144%
20,CCc1ccccc1NC(=O)CCS(=O)(=O)c1cccc2nonc12,74%
21,Cc1nc2ccn(Cc3ccco3)c(=O)c2cc1C(=O)N1CCN(c2ccc(F)cc2)CC1,135%
22,O=C(Cc1ccc(F)cc1)Nc1nnc2n1CCS2,52% (active)
23,COc1cccc(C(=O)c2cn(CC(=O)Nc3cccc(C)c3C)c3nc(C)ccc3c2=O)c1,67%

row,Structure (SMILES),survival
1,COc1ccc(C(=O)c2oc3ccccc3c2NC(=O)c2cccc(OC)c2)cc1,58%
2,COCCN(Cc1ccco1)C(=O)c1cc2c(Cl)nc3ccc(C)cc3c2s1,92%
3,CCc1ccc(-c2nc3ccc(Br)cc3c(C(=O)O)c2C)s1,39% (active)
4,CCOc1ccc(CNCCNC(=O)c2nonc2N)cc1,84%
5,Nc1ccc2c(c1)OC1(CCCCC1)O2,55% (active)
6,COc1ccc(-c2nc3cc(C)ccn3c2NC(=O)c2cccc(F)c2)cc1,53% (active)
7,C=CCn1c(=O)[nH]c2c1c(=O)n(C)c(=O)n2C,80%
8,O=C1CC(c2ccccc2)Cc2[nH]c(=O)c(C(=O)Nc3ccc(OC(F)(F)F)cc3)cc21 (stereo not given),163%
9,CCOC(=O)c1ccccc1NC(=O)CN1C(=O)CC(c2ccco2)Sc2ccccc21 (stereo not given),72%
10,Cc1ccc(SCC(=O)Nc2ccc3oc(-c4ccccc4F)nc3c2)cc1,57% (active)
11,Cc1nc(N)c(S(=O)(=O)c2ccccc2)c(Nc2ccc(Br)cc2)n1,87%
12,COc1ccc(-n2nc3c(N4CCC(C(=O)NCCc5ccccc5)CC4)nnc(C)c3c2C)cc1,85%
13,COc1ccccc1CNC(=O)CCn1c(=O)c2cccn2c2cccnc21,80%
14,COCCNC(=O)CN1C(=O)c2cccnc2Oc2ccc(Cl)cc21,85%
15,Cc1ccc(NC(=O)CSc2nc3ccccc3c3nc(CCn4cncc4C)nn23)c(C)c1,75%
16,Cn1cnc(S(=O)(=O)N2CCC(C(=O)N3CCN(c4cccc(C(F)(F)F)c4)CC3)CC2)c1,106%
17,CCOC(=O)C1CCN(C(=O)c2ccc3c(c2)N=C(CC)c2cc(C)ccc2S3)CC1,36% (active)
18,COc1cc(C2c3c(oc4ccc(C)cc4c3=O)C(=O)N2Cc2ccccc2)ccc1O (stereo not given),113%
19,CCOc1ccc(Cn2c(CNS(=O)(=O)c3ccc([N+](=O)[O-])cc3)nc3cccnc32)cc1,94%
20,CCCOc1cccc(C(=O)NCc2cccnc2)c1,81%
21,O=C(Cn1c(=O)nc(-c2ccccc2)c2cc(Cl)ccc21)NCc1ccccc1,83%
